Measured values published in PubChem BioAssay (NCATS).
Results filed as inconclusive are left out. Unmarked numbers belong to inactive results. Active and inactive are the calls of the source. Calls come from the whole dose curve; as a rule, active = well fitted cell-killing curve with a large enough effect; inconclusive = small, poorly fitted or top-dose-only effect, or effect the other way; inactive = flat fitted curve, though single readings scatter.

The compounds below were run on SKOV3 (assay: Primary qHTS to identify gynecologic anti-cancer compounds using libraries of approved drugs and bioactive compounds (AID 1345084; note: nearly all actives have a fitted effect of over 55% in size)). Conditions: Gynecologic cancer cell panel viability, ATPlite luminescence, 48 h; series mostly up to 57.5 µM; activity change, negative = cytotoxicity: at the top concentration.
Procedure, shortened: (§1)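 Measured: luminescence after ATPlite addition (15 min, RT). Exposure: 48 h, 37 C, 5% CO2.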
% is set by controls: 0 for no effect and ±100 for the full control effect; potency is the fitted concentration of half-maximal effect.

| Structure (SMILES) | activity change, negative = cytotoxicity | Potency |
| --- | --- | --- |
| CCCCC1CCN(CCCN2C(=O)CCc3ccccc32)CC1 | -19.7% |  |
| Clc1cccc(COc2cncc(N3CCNCC3)n2)c1 | -5.34% |  |
| O=C(NCC1CCN(Cc2cccc(Cl)c2)CC1)[C@@H]1CCCN(c2ncnc3c2nc2n3CCCC2)C1 | -1.52% |  |
| CC[C@@H](Nc1c(Nc2cccc(C(=O)N(C)C)c2O)c(=O)c1=O)c1cc(C(C)C)co1 | 25.4% |  |
| COc1c(CCC(=O)O)cccc1O[C@@H]1O[C@H](CO)[C@@H](O)[C@H](O)[C@H]1O | 5.41% [at 38.5 µM] |  |
| COC(=O)c1ccc2c(c1)nc(NC(=O)c1ccccc1)n2CCCc1ccccc1 | -24.4% |  |
| Cc1nc(-c2cn3c(n2)-c2ccc(-c4cnn(C(C)(C)C(N)=O)c4)cc2OCC3)n(C(C)C)n1 |  | 631 nM (active) |
| CC(C)C(C)C(O)C1CC23CC(=O)C4(O)C(=C2CCC3C1C)C=CC1(O)CC(O)CCC14C (stereo not drawn) | 14.4% [at 25.3 µM] |  |
| C=C1CCC[C@]2(C)CC/C(=C(/CO)C(=O)OC)C[C@@H]12 | 7.04% |  |
| O=S(=O)(NCc1ccccn1)c1ccc(Br)c2ccccc12 | 13.1% |  |
| CCC(C)C(=O)OC12C(OC(C)=O)C(C)C3(O)C(C=C(CO)CC4(O)C(=O)C(C)=CC43)C1C2(C)C (stereo not drawn) | -20.9% [at 25.3 µM] |  |
| CO[C@@H]1[C@H](O)CCC2(CO2)[C@H]1[C@@]1(C)O[C@@H]1CC=C(C)C (stereo partly drawn) | -4.44% |  |
| COc1ccc(-c2cnc3c(-c4cccc5ncccc45)cnn3c2)cc1 | -26.2% |  |
| CC(C)(O)c1ccn2c(-c3ccc(F)c(-c4ccc(F)cc4C#N)c3)cnc2c1F | 9.09% |  |
| O=C(N[C@H](Cc1cscn1)C(=O)N[C@@H](CC1CCCCC1)[C@@H](O)[C@@H](O)C1CC1)c1nc2ccccc2[nH]1 | 1.3% |  |
| CC(=O)C1=C(O)C=C2Oc3c(C(C)=O)c(O)c(C)c(O)c3[C@]2(C)C1=O | 25.7% |  |
| CC[C@H]1OC(=O)[C@H](C)[C@@H](O[C@H]2C[C@@](C)(OC)[C@@H](O)[C@H](C)O2)[C@H](C)[C@@H](O[C@H]2O[C@H](C)C[C@H](N(C)C)[C@H]2O)[C@](C)(O)C[C@@H](C)C(=O)[C@H](C)[C@@H](O)[C@]1(C)O | -12.8% [at 25.3 µM] |  |
| Cc1cc(C)cc(-c2cnc3cc(Cl)c(-c4cccc(O)c4)cc3c2OCCCN)c1 | -29.4% |  |
| O=C(c1ccc(Cl)cc1)N1CCN(c2ccnc3cc(Cl)ccc23)CC1 | -22.3% |  |
| C/C=C(\C)C(=O)O[C@H]1C[C@](C)(O)[C@H]2CC=C(C)[C@H]2[C@@H]2OC(=O)[C@H](C)[C@H]21 | -6.56% [at 38.5 µM] |  |

| Structure (SMILES) | activity change, negative = cytotoxicity | Potency |
| --- | --- | --- |
| CC(C)(CNC(=O)c1cccc(-c2noc(C(F)(F)F)n2)c1)c1coc(-c2ccccc2)n1 | -24.8% |  |
| NS(=O)(=O)c1ccc(N2N=C(c3ccccc3)CC2c2ccccc2)cc1 (stereo not drawn) | 11.5% |  |
| O=C(O)C1=CO[C@@H](O[C@@H]2O[C@H](CO)[C@@H](O)[C@H](O)[C@H]2O)[C@@H]2C(CO)=CC[C@H]12 | 8.8% [at 38.5 µM] |  |
| COC(=O)c1ccnc(-c2cc(C(=O)Nc3ccc(C4(N)CC4)cc3)ccn2)c1 | 11.7% |  |
| CNCCN1CCC(c2cc(CN(C)C(=O)c3cccc(Oc4ccccc4)c3)ccn2)CC1 | -0.99% [at 25.3 µM] |  |
| Cc1c(F)ccc(C(=O)Nc2cc([N+](=O)[O-])ccc2N2CCN(C)CC2)c1Cl | 24.2% |  |
| CCNC(=O)c1noc(-c2cc(Cl)c(O)cc2O)c1-c1ccc(OC)cc1 |  | 2820 nM (active) |
| C[C@@H](O[C@H]1OCCN(Cc2nn(P(=O)(O)O)c(=O)[nH]2)[C@H]1c1ccc(F)cc1)c1cc(C(F)(F)F)cc(C(F)(F)F)c1 | 0% [at 25.3 µM] |  |
| Cc1[nH]c2ccccc2c1CCNC(=O)c1cccs1 | 7.95% |  |
| CCC(C)/C=C(C)/C=C/C1=CC2=CC(=O)C3(C)OC(C)(O)C(C(=O)OC)C3C2=CO1 (stereo not drawn) | 8.99% [at 25.3 µM] |  |
| C=C(C(=O)OC)[C@@H]1CC=C2C=CC(=O)[C@H](C)[C@@]2(C)C1 | 2.77% |  |
| NS(=O)(=O)c1ccc(NC(=O)Nc2ccc(F)cc2)cc1 | -2.13% |  |
| Cc1ccc(CNc2ncnc3ccc(-c4ccc(CO)o4)cc23)o1 | -2.99% |  |
| Cc1ccc(-c2c(C(=O)CCl)n(CCCO)c3ncnc(N)c23)cc1 | -24.3% |  |
| CNC(=O)COC(=O)N1CCC(CCc2ccc(Cl)cc2)CC1 | -4.88% |  |
| Cn1ncnc1[C@@H]1c2n[nH]c(=O)c3cc(F)cc(c23)N[C@H]1c1ccc(F)cc1 | 0.547% |  |
| C=C[C@H](/C=C\c1ccc(O)cc1)c1ccc(O)cc1 | -4.68% |  |
| Cc1c(C(=O)Nc2ccc(N3CCC(N4CCOCC4)CC3)c(C#N)c2)cnn1-c1ccc(Cl)cc1 | -2.89% |  |
| CC(=O)O[C@@H]1C[C@@]23C[C@@]24CC[C@H](O[C@@H]2OC[C@H](O)[C@H](O)[C@H]2O)C(C)(C)[C@@H]4CC[C@H]3[C@]2(C)[C@@H](O)C34O[C@H](C[C@@H](C)[C@@H]3[C@@]12C)[C@@H](C(C)(C)O)O4 | 19% |  |

The compounds below were run on Tov-21-G in the same assay as above. Conditions: Gynecologic cancer cell panel viability, ATPlite luminescence, 48 h; series mostly up to 57.5 µM; activity change, negative = cytotoxicity: at the top concentration.
Procedure, shortened: as §1

| Structure (SMILES) | activity change, negative = cytotoxicity | Potency |
| --- | --- | --- |
| CCCCC1CCN(CCCN2C(=O)CCc3ccccc32)CC1 | 27.6% |  |
| Clc1cccc(COc2cncc(N3CCNCC3)n2)c1 | -0.913% |  |
| O=C(NCC1CCN(Cc2cccc(Cl)c2)CC1)[C@@H]1CCCN(c2ncnc3c2nc2n3CCCC2)C1 | 0.773% |  |
| CC[C@@H](Nc1c(Nc2cccc(C(=O)N(C)C)c2O)c(=O)c1=O)c1cc(C(C)C)co1 | 25.3% |  |
| COc1c(CCC(=O)O)cccc1O[C@@H]1O[C@H](CO)[C@@H](O)[C@H](O)[C@H]1O | -1.55% [at 38.5 µM] |  |
| COC(=O)c1ccc2c(c1)nc(NC(=O)c1ccccc1)n2CCCc1ccccc1 | 4.34% |  |
| Cc1nc(-c2cn3c(n2)-c2ccc(-c4cnn(C(C)(C)C(N)=O)c4)cc2OCC3)n(C(C)C)n1 |  | 11200 nM (active) |
| CC(C)C(C)C(O)C1CC23CC(=O)C4(O)C(=C2CCC3C1C)C=CC1(O)CC(O)CCC14C (stereo not drawn) | -0.0818% [at 25.3 µM] |  |
| C=C1CCC[C@]2(C)CC/C(=C(/CO)C(=O)OC)C[C@@H]12 | 5.87% |  |
| O=S(=O)(NCc1ccccn1)c1ccc(Br)c2ccccc12 | -2.34% |  |
| CCC(C)C(=O)OC12C(OC(C)=O)C(C)C3(O)C(C=C(CO)CC4(O)C(=O)C(C)=CC43)C1C2(C)C (stereo not drawn) | -4.67% [at 25.3 µM] |  |
| CO[C@@H]1[C@H](O)CCC2(CO2)[C@H]1[C@@]1(C)O[C@@H]1CC=C(C)C (stereo partly drawn) | -23.1% |  |
| COc1ccc(-c2cnc3c(-c4cccc5ncccc45)cnn3c2)cc1 | -2.29% |  |
| CC(C)(O)c1ccn2c(-c3ccc(F)c(-c4ccc(F)cc4C#N)c3)cnc2c1F | 6.26% |  |
| O=C(N[C@H](Cc1cscn1)C(=O)N[C@@H](CC1CCCCC1)[C@@H](O)[C@@H](O)C1CC1)c1nc2ccccc2[nH]1 | 10.4% |  |
| CC(=O)C1=C(O)C=C2Oc3c(C(C)=O)c(O)c(C)c(O)c3[C@]2(C)C1=O | 9.99% |  |
| CC[C@H]1OC(=O)[C@H](C)[C@@H](O[C@H]2C[C@@](C)(OC)[C@@H](O)[C@H](C)O2)[C@H](C)[C@@H](O[C@H]2O[C@H](C)C[C@H](N(C)C)[C@H]2O)[C@](C)(O)C[C@@H](C)C(=O)[C@H](C)[C@@H](O)[C@]1(C)O | -15.6% [at 25.3 µM] |  |
| Cc1cc(C)cc(-c2cnc3cc(Cl)c(-c4cccc(O)c4)cc3c2OCCCN)c1 | 2.05% |  |
| O=C(c1ccc(Cl)cc1)N1CCN(c2ccnc3cc(Cl)ccc23)CC1 | 2.65% |  |
| C/C=C(\C)C(=O)O[C@H]1C[C@](C)(O)[C@H]2CC=C(C)[C@H]2[C@@H]2OC(=O)[C@H](C)[C@H]21 | -1.05% [at 38.5 µM] |  |

| Structure (SMILES) | activity change, negative = cytotoxicity | Potency |
| --- | --- | --- |
| CC(C)(CNC(=O)c1cccc(-c2noc(C(F)(F)F)n2)c1)c1coc(-c2ccccc2)n1 | -1.17% |  |
| NS(=O)(=O)c1ccc(N2N=C(c3ccccc3)CC2c2ccccc2)cc1 (stereo not drawn) | 14.5% |  |
| O=C(O)C1=CO[C@@H](O[C@@H]2O[C@H](CO)[C@@H](O)[C@H](O)[C@H]2O)[C@@H]2C(CO)=CC[C@H]12 | 1.43% [at 38.5 µM] |  |
| COC(=O)c1ccnc(-c2cc(C(=O)Nc3ccc(C4(N)CC4)cc3)ccn2)c1 | 2.01% |  |
| CNCCN1CCC(c2cc(CN(C)C(=O)c3cccc(Oc4ccccc4)c3)ccn2)CC1 | -6.35% [at 25.3 µM] |  |
| Cc1c(F)ccc(C(=O)Nc2cc([N+](=O)[O-])ccc2N2CCN(C)CC2)c1Cl | 9.96% |  |
| CCNC(=O)c1noc(-c2cc(Cl)c(O)cc2O)c1-c1ccc(OC)cc1 |  | 562 nM (active) |
| C[C@@H](O[C@H]1OCCN(Cc2nn(P(=O)(O)O)c(=O)[nH]2)[C@H]1c1ccc(F)cc1)c1cc(C(F)(F)F)cc(C(F)(F)F)c1 | 4.72% [at 25.3 µM] |  |
| Cc1[nH]c2ccccc2c1CCNC(=O)c1cccs1 | 4.32% |  |
| CCC(C)/C=C(C)/C=C/C1=CC2=CC(=O)C3(C)OC(C)(O)C(C(=O)OC)C3C2=CO1 (stereo not drawn) | 0.0124% [at 25.3 µM] |  |
| C=C(C(=O)OC)[C@@H]1CC=C2C=CC(=O)[C@H](C)[C@@]2(C)C1 | -4.79% |  |
| NS(=O)(=O)c1ccc(NC(=O)Nc2ccc(F)cc2)cc1 | 5.33% |  |
| Cc1ccc(CNc2ncnc3ccc(-c4ccc(CO)o4)cc23)o1 | 1.35% |  |
| Cc1ccc(-c2c(C(=O)CCl)n(CCCO)c3ncnc(N)c23)cc1 | -23.7% |  |
| CNC(=O)COC(=O)N1CCC(CCc2ccc(Cl)cc2)CC1 | -1.87% |  |
| Cn1ncnc1[C@@H]1c2n[nH]c(=O)c3cc(F)cc(c23)N[C@H]1c1ccc(F)cc1 | -12.7% |  |
| C=C[C@H](/C=C\c1ccc(O)cc1)c1ccc(O)cc1 | -19.4% |  |
| Cc1c(C(=O)Nc2ccc(N3CCC(N4CCOCC4)CC3)c(C#N)c2)cnn1-c1ccc(Cl)cc1 | -16.8% |  |
| CC(=O)O[C@@H]1C[C@@]23C[C@@]24CC[C@H](O[C@@H]2OC[C@H](O)[C@H](O)[C@H]2O)C(C)(C)[C@@H]4CC[C@H]3[C@]2(C)[C@@H](O)C34O[C@H](C[C@@H](C)[C@@H]3[C@@]12C)[C@@H](C(C)(C)O)O4 | -2.14% |  |
